# Experimental data reported in PubChem BioAssay (EPA / NIEHS).
# Results filed as inconclusive are left out. The source made the active and inactive calls. How the source made its calls, unless noted: active means hit-call score of the fitted dose curve at least 0.9, where 1 is the maximum; inconclusive means response in the unintended direction; inactive means score below 0.9.
# Tests used:
# [1] = Tanguay_ZF_120hpf_CFIN_legacy: (Legacy) Oregon State University Tanguay Lab 120 Hour Post-fertilization zebrafish Assay for Caudal Fin Malformation (AID 2283649)
# In short: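 Binary presence or absence of caudal fin malformation at 120 hpf, read by brightfield microscopy, with DMSO as baseline. Larvae came from 5D wild-type embryos exposed statically from 6 hpf at 28C after pronase dechorionation.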
# [2] = Tanguay_ZF_120hpf_PIG_legacy: (Legacy) Oregon State University Tanguay Lab 120 Hour Post-fertilization zebrafish Assay for Pigmentation Malformation (AID 2283650)
# In short: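 Tropical 5D wild-type zebrafish embryos, dechorionated with pronase at 4 hpf, were exposed singly from 6 hpf to 120 hpf statically at 28C in sealed, dark plates with 0.64% DMSO; pigmentation scored present/absent by brightfield microscopy, fitted against DMSO.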
# [3] = Tanguay_ZF_120hpf_CIRC_legacy: (Legacy) Oregon State University Tanguay Lab 120 Hour Post-fertilization zebrafish Assay for Circulatory Malformation (AID 2283651)
# In short: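 Read-out: presence or absence of circulatory malformation at 120 hpf, scored by brightfield microscopy, fitted in the gain-of-signal direction against DMSO baseline. Wild-type 5D larvae were exposed from 6 hpf after enzymatic chorion removal.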
# [4] = Tanguay_ZF_120hpf_SWIM_legacy: (Legacy) Oregon State University Tanguay Lab 120 Hour Post-fertilization zebrafish Assay for Swim Bladder Malformation (AID 2283654);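 further: swim bladder malformation in each larva scored yes or no under brightfield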
# In short: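 Dechorionated Tropical 5D wild-type embryos, placed singly from 6 hpf, were statically exposed at 28C to 120 hpf with 0.64% DMSO final; swim bladder malformation was scored present/absent by brightfield microscopy, gain of signal relative to DMSO controls.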
# [5] = Tanguay_ZF_120hpf_TRUN_legacy: (Legacy) Oregon State University Tanguay Lab 120 Hour Post-fertilization zebrafish Assay for Truncated Body (AID 2283655)
# In short: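 Truncated body is recorded as a binary endpoint at 120 hpf by brightfield imaging of wild-type 5D larvae. Exposure runs statically from 6 hpf at 28C with 0.64% DMSO; embryos dying earlier are not scored.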
# [6] = Tanguay_ZF_120hpf_NC_legacy: (Legacy) Oregon State University Tanguay Lab 120 Hour Post-fertilization zebrafish Assay for Notochord and Tail Malformation (AID 2283656)
# In short: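 Dechorionated Tropical 5D wild-type zebrafish embryos, one per well from 6 hpf, statically exposed to 120 hpf at 28C in 0.64% DMSO final. Notochord distortion scored present/absent by brightfield; dead embryos excluded.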
# [7] = read-out: kallikrein-3 (KLK3), KLK3 (gene 354); assay: LTEA_HepaRG_KLK3: Life Technologies and Expression Analysis (LTEA) Assay for kallikrein-3 (KLK3) using HepaRG (AID 2283652; active means hit-call score of the fitted dose curve at least 0.9, where 1 is the maximum; inactive means score below 0.9); conditions: mRNA level, 48 h; actives raise or lower the signal
# In short: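 Differentiated human HepaRG cells in serum-free induction medium exposed 48 h in duplicate, eight-point half-log series from 100 uM in 0.5% DMSO. KLK3 mRNA by qRT-PCR, normalised to ACTB, GAPDH, POLR2A; bidirectional fit versus DMSO.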
# [8] = read-out: solute carrier (SLC22A6), SLC22A6 (gene 9356); assay: LTEA_HepaRG_SLC22A6: Life Technologies and Expression Analysis (LTEA) Assay for solute carrier (SLC22A6) using HepaRG (AID 2283653; active means hit-call score of the fitted dose curve at least 0.9, where 1 is the maximum; inactive means score below 0.9); conditions: mRNA level, 48 h; actives raise or lower the signal
# Protocol: LTEA_HepaRG is a cell based, multiplexed-readout assay that uses HepaRG, a human liver cell line, with measurements taken at 48 hours after chemical dosing on a 96-well plate.LTEA_HepaRG_SLC22A6 is one of 102 assay component(s) measured in the LTEA HepaRG cell culture assay. It is a marker of NR mediated transport.Data from the assay component LTEA_HepaRG_SLC22A6 was analyzed into 1 endpoint. This assay endpoint, LTEA_HepaRG_SLC22A6, was analyzed with bidirectional fitting relative to DMSO as the negative control and baseline of activity. Using a type of inducible reporter, measures of mRNA induction for gain or loss-of-signal activity can be used to understand regulation of transcription factor activity. To generalize the intended target to other relatable targets, this assay endpoint is annotated to the transporter intended target family, where the subfamily is organic anion transporter.
# A total of 1060 chemcials from the ToxCast library were tested in eight-point concentration-response experiments. Cell culture and cytotoxicity assays were conducted at Thermo Fisher Scientific's Custom Services facility (Madison, WI). A single lot of human HepaRG cells (Thermo Fisher Scientific, Frederick, MD) was used for the cell culture experiments. 96-well format collagen type I coated plates of human HepaRG cells were prepared using established methods. Briefly, cryopreserved HepaRG cells were thawed, plated at a density of approximately 100,000 cells/well in HepaRG Thaw, Plate, and General Purpose media (HPRG770, Thermo Fisher Scientific), and incubated for 48 hours. 0.5% DMSO was selected as vehicle control to balance the requisite need of DMSO in HepaRG cultures to maintain differentiation (for example, baseline metabolism, proportions of hepatocytes vs. cholangiocytes), while enabling further hepatic receptor pathway activation (for example, PXR and CAR) in response to chemical exposure. 48 hours after plating, the culture medium was replaced with HepaRG Serum-Free Incudtion Media. Cells were exposed to each test chemical in duplicate and maintained in CO2 incubators for another 48 hours. Chemical plates were thawed to room temperature and 200x concentrations of treatment groups were prepared. 8-point conentration-reponse curves were made with the highest exposure at 100 uM, followed by half-log dilutions, all in 0.5% DMSO. Each test plate contained variouse controls, induction positive controls (1mM phenobarbital), cytotoxicity positive controls ([…] aflatoxin B1), vehicle controls (0.5% DMSO), and total lysis controls (0.5% DMSO). Cell morphology images were taken using an Essen IncuCyte FLR automated microscope, with six 96-well plates imaged in about 24 minutes. Images were captured and exported and JPEG files. Spent culture media was transfered to black-well plates for the LDH assay, and remaining media was sorted at -80 C for later use. Cells were treated with RLT buffer and frozen until shipped for gene expression analysis. Total RNA was isolated from the cell suspension in 75 uL of Buffer RLT (Qiagen, Germantown, MD 20874) by Quintiles/Expression Analysis (Durham, NC) using a custom isolation procedure. Total RNA from each plate well was transferred to a preamplification plate. Fluidigm's 96.96 Dynamic ArrayTM (Fluidigm, Amsterdam, the Netherlands) technology was used for gene expression analyses by quantitative reverse transcription polymerase chain reaction (qRT-PCR, performed by Quintiles/Expression Analysis, Durham, NC)89. Standard TaqManTM Assays (Applied Biosystems/ThermoFisher Scientific, Foster City, CA) were used to assess the expression of 93 genes selected based on their selectivity and sensitivity to important hepatic receptors known to be modulated by environmental chemicals; importance in human hepatocyte functionality; and hepatotoxicity. […]
# [9] = read-out: solute carrier (SLC10A1), SLC10A1 (gene 6554); assay: LTEA_HepaRG_SLC10A1: Life Technologies and Expression Analysis (LTEA) Assay for solute carrier (SLC10A1) using HepaRG (AID 2283657; active means hit-call score of the fitted dose curve at least 0.9, where 1 is the maximum; inactive means score below 0.9); conditions: mRNA level, 48 h; actives raise or lower the signal
# In short: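 Differentiated HepaRG cells were plated 48 h, then exposed in serum-free induction medium for 48 h to 8 concentrations (top 100 uM, half-log steps, 0.5% DMSO). SLC10A1 mRNA was quantified by qRT-PCR normalized to ACTB, GAPDH, POLR2A; bidirectional fit versus DMSO.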
# [10] = read-out: matrix metalloproteinase-1 (MMP1), MMP1 (gene 4312); assay: LTEA_HepaRG_MMP1: Life Technologies and Expression Analysis (LTEA) Assay for matrix metalloproteinase-1 (MMP1) using HepaRG (AID 2283658; active means hit-call score of the fitted dose curve at least 0.9, where 1 is the maximum; inactive means score below 0.9); conditions: mRNA level, 48 h; actives raise or lower the signal
# In short: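 HepaRG, ~100,000 cells/well, 48 h pre-culture; serum-free induction medium; test chemical 8 conc (max 100 uM, half-log), duplicate, 48 h; 0.5% DMSO; qRT-PCR MMP1, housekeeping-normalized; gain/loss fit vs DMSO.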
smiles,measurement,setting,value
O=C(Nc1ccc(Cl)cc1)Nc1ccc(Cl)c(Cl)c1,outcome,[1],inactive
same,outcome,[2],inactive
same,outcome,[3],inactive
same,outcome,[4],inactive
same,outcome,[5],inactive
same,outcome,[6],inactive
Cc1cc(F)ccc1-c1cc(N2CC[C@@H](O)[C@H]2CO)ncc1N(C)C(=O)C(C)(C)c1cc(C(F)(F)F)cc(C(F)(F)F)c1,outcome,[1],inactive
same,outcome,[2],inactive
same,outcome,[3],inactive
same,outcome,[4],inactive
same,outcome,[5],inactive
same,outcome,[6],inactive
O=C(O)Cn1c(=O)n(Cc2ccc(Br)cc2F)c(=O)c2ccc(Cl)cc21,outcome,[1],inactive
same,outcome,[2],inactive
same,outcome,[3],inactive
same,outcome,[4],inactive
same,outcome,[5],inactive
same,outcome,[6],inactive
CO[C@H]1/C=C/O[C@@]2(C)Oc3c(C)c(O)c4c(O)c(c(/C=N/N5CCN(C)CC5)c(O)c4c3C2=O)NC(=O)/C(C)=C\C=C\[C@H](C)[C@H](O)[C@@H](C)[C@@H](O)[C@@H](C)[C@H](OC(C)=O)[C@@H]1C,outcome,[1],inactive
same,outcome,[2],inactive
same,outcome,[3],inactive
same,outcome,[4],inactive
same,outcome,[5],inactive
CCOC(=O)O[C@H](C)OC(=O)c1ccc2c(c1)cc(C(=O)NC1CCN(C(C)C)CC1)n2Cc1cc(-c2ccc(Cl)s2)on1,outcome,[1],inactive
same,outcome,[2],inactive
same,outcome,[3],inactive
same,outcome,[5],inactive
same,outcome,[6],inactive
CC(C)(C)c1csc(-c2cc3cc(OCc4ccccc4CC(=O)O)ccc3o2)n1,outcome,[3],inactive
same,outcome,[7],inactive
same,outcome,[8],inactive
same,outcome,[4],inactive
same,outcome,[5],inactive
same,outcome,[6],inactive
same,AC50,[9],24.4 µM (active)
same,outcome,[10],inactive
CC(C)(C)c1cc(/C=C2\SC(N)=NC2=O)cc(C(C)(C)C)c1O,outcome,[1],inactive
same,outcome,[2],inactive
same,outcome,[4],inactive
same,outcome,[5],inactive
COc1cccc([C@H](O)C2CCN(CCc3ccc(F)cc3)CC2)c1OC,outcome,[1],inactive
same,outcome,[5],inactive
same,outcome,[6],inactive
CCCC(=O)OCCC(C)C,outcome,[2],inactive
same,outcome,[3],inactive
same,outcome,[4],inactive
same,outcome,[5],inactive
same,outcome,[6],inactive
CCCCCCCCOc1ccc(C(=O)c2ccccc2)c(O)c1,outcome,[1],inactive
same,outcome,[2],inactive
same,outcome,[4],inactive
same,outcome,[5],inactive
same,outcome,[6],inactive
CC(=O)N1CCN(c2ccc(OC[C@H]3CO[C@](Cn4ccnc4)(c4ccc(Cl)cc4Cl)O3)cc2)CC1,outcome,[1],inactive
same,outcome,[3],inactive
same,outcome,[4],inactive
same,outcome,[5],inactive
same,outcome,[6],inactive
CN(C[C@@H](CC[N+]12CCC(C3CCCCC3)(CC1)CC2)c1ccc(Cl)c(Cl)c1)C(=O)c1cc(C(F)(F)F)cc(C(F)(F)F)c1,outcome,[1],inactive
same,outcome,[3],inactive
same,outcome,[4],inactive
same,outcome,[5],inactive
O=CCCCC=O,outcome,[1],inactive
same,outcome,[2],inactive
same,outcome,[4],inactive
same,outcome,[5],inactive
same,outcome,[6],inactive
O=C=NCCCCCCN=C=O,outcome,[1],inactive
same,outcome,[3],inactive
same,outcome,[5],inactive
O=C(O)c1ccccc1-n1cc(C(=O)O)c(=O)c2cc(Nc3c(F)cc(F)cc3Cl)c(Cl)cc21,outcome,[1],inactive
same,outcome,[3],inactive
same,outcome,[4],inactive
same,outcome,[6],inactive
CCN(CC)C(=O)c1cc(S(=O)(=O)Cc2ccccc2)c(N2CCC(c3ccccc3)CC2)cc1N(CC)CCN(C)C,outcome,[3],inactive
same,outcome,[8],inactive
same,outcome,[4],inactive
same,outcome,[5],inactive
same,outcome,[6],inactive
same,outcome,[9],inactive
same,outcome,[10],inactive
CC(C)(c1cc(Br)c(O)c(Br)c1)c1cc(Br)c(O)c(Br)c1,outcome,[1],inactive
same,outcome,[2],inactive
same,outcome,[3],inactive
same,outcome,[5],inactive
same,outcome,[6],inactive
CCCCOC(=O)CC(CC(=O)OCCCC)(OC(C)=O)C(=O)OCCCC,outcome,[2],inactive
same,outcome,[3],inactive
same,outcome,[4],inactive
same,outcome,[5],inactive
NCc1cccc(C2CCN(C(=O)c3ccc(C#Cc4ccccc4F)o3)CC2)c1,outcome,[1],inactive
same,outcome,[2],inactive
same,outcome,[4],inactive
same,outcome,[5],inactive
same,outcome,[6],inactive
Cc1c2ccccc2c(C)c2c1ccc1ccccc12,AC50,[1],25.8 µM (active)
same,outcome,[2],inactive
same,outcome,[3],inactive
same,outcome,[5],inactive
same,outcome,[6],inactive
CCN(Cc1cccnc1)C(=O)c1cccc(Cl)c1[C@]1(C)C(=O)N(Cc2ccc(OC)cc2OC)c2ccc(Cl)cc21,outcome,[1],inactive
same,outcome,[2],inactive
same,outcome,[4],inactive
same,outcome,[5],inactive
same,outcome,[6],inactive
